Screens: PubChem BioAssay, National Center for Advancing Translational Sciences (NCATS)
Compounds with a hit are over-represented: about 21% of the library has one in this group of screens.
NS1 inh: qHTS Assay for Inhibitors of Influenza NS1 Protein Function; Potency, µM (titrated, usually from 46.1 µM), for inactives: at the top dose activity, positive = more growth; hit rate 0.4% among 270,000; calls by dose curve; also: potency is read from the fitted curve at half-maximal effect; actives are rising curves; nearly all actives have a fitted effect of over 50% in size
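S. cerevisiae expressing influenza A NS1, grown in glucose, washed, then diluted 1:100 into pH 6.0 -URA galactose medium with 23 nl compound. Growth recovery read as OD600; NS1-free strain serves as control.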
Pf growth 96h: Primary qHTS for delayed death inhibitors of the malarial parasite plastid, 96 hour incubation; P. falciparum luciferase reporter growth, 96 h; hit rate 6.9% among 320,000; Potency, µM (titrated, usually from 28.7 µM), for inactives: at the top dose activity change, negative = inhibition, hits mostly inhibitors; AID 504834, 2011; also: potency is read from the fitted curve at half-maximal effect; % is scaled to controls: 0 for no effect and ±100 for the full control effect
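Readout is luminescence from an integrated firefly luciferase in P. falciparum. Red cells, 2% hematocrit and 0.05% parasitemia final, were cultured with compound through two parasite generations (96 hours) at 37 C, 5% CO2.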
FBPA Giardia inh: qHTS Assay for Inhibitors of Fructose-1,6-bisphosphate Aldolase from Giardia Lamblia | hit rate 0.71% among 290,000 | purified Giardia FBPA | A8B2U2 | Potency, µM (doses to about 59.6 µM), for the others: top-dose activity, negative = inhibition, usual class: inhibitors; also: potency is read from the fitted curve at half-maximal effect; % is scaled to controls: 0 for no effect and ±100 for the full control effect; nearly all actives have a fitted effect of over 55% in size
Target sequence (A8B2U2 whole entry, looked up): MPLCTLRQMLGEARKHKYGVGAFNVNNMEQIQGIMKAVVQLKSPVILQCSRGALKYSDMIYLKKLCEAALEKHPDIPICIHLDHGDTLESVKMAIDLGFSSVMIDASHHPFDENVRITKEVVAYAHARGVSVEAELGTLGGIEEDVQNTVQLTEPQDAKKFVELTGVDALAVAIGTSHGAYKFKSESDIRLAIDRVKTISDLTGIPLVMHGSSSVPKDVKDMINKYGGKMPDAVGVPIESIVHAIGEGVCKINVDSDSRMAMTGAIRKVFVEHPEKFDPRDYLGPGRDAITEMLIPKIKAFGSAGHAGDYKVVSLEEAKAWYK
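Giardia FBPA (40 nM reagent) was preincubated 10 min at RT with compound (up to 57.5 uM final), then substrate plus GAPDH/TPI/NAD/arsenate coupling system with diaphorase/resazurin was added; resorufin fluorescence (525/598 nm) was read after 20 min.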
Pf growth 48h: Primary qHTS for delayed death inhibitors of the malarial parasite plastid, 48 hour incubation; hit rate 5.9% among 310,000; P. falciparum luciferase growth in erythrocytes, 48 h; Potency, µM (series often up to 28.7 µM), for inactives: top-dose activity change, negative = inhibition, usual class: inhibitors; also: potency is read from the fitted curve at half-maximal effect; % is scaled to controls: 0 for no effect and ±100 for the full control effect
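Compounds are pin-transferred into medium, infected erythrocytes (2% hematocrit, 0.1% parasitemia final) are added, and plates sit one parasite generation at 37 C in 5% CO2. Detection reagent is then added and luminescence measured.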
Shiga inhibitor: A qHTS for Small Molecule Inhibitors of Shiga Toxin; hit rate 9.2% among 290,000; inhibition, % at 38.7 µM; Vero cells, Shiga toxin protein synthesis inhibition reporter; in the data active = inhibition mostly above about 28%, no sharp cut-off; inactive = mostly below about 43%; also: 0% is about no effect
Cycloheximide cs: Cycloheximide Counterscreen for Small Molecule Inhibitors of Shiga Toxin. max response, %. cell reporter, cycloheximide protein synthesis inhibition counterscreen. hit rate 12% among 300,000; in the data active = max response mostly above about 13%, no sharp cut-off; inactive = mostly below about 14%; also: read at 38.3 µM for the half of the compounds with a filed dose; 0% is about no effect
* = called active by the depositor. Unless noted, calls follow the shape of the dose curve; as a rule, active = well fitted curve in the direction sought with a large enough effect; inconclusive = small, poorly fitted or top-dose-only effect, or another doubt; inactive = no such curve, though single readings can be large; an effect the other way counts as inactive or inconclusive.

Results for COc1ccc(CN2CCCC(C(=O)c3ccc(Cl)cc3)C2)c(O)c1 (configuration not stated) ?
NS1 inh: -11%; Pf growth 96h: -72%; FBPA Giardia inh: 10%; Pf growth 48h: 0.83µM*; Shiga inhibitor: -12; Cycloheximide cs: -3

Results for CC(C)(Oc1ccc(Br)cc1Cl)C(=O)Nc1ccon1 ?
NS1 inh: -44%; Pf growth 96h: -14%; Pf growth 48h: 24%; Shiga inhibitor: -14; Cycloheximide cs: 0

How did COc1ccc(NC(=O)/C=C/c2cccc(Br)c2)cn1 do in these assays?
NS1 inh: -67%; Pf growth 96h: inconclusive; FBPA Giardia inh: -28%; Pf growth 48h: 18%; Shiga inhibitor: 55*; Cycloheximide cs: 27*

What do the screens show for `COc1cccc(N2CCN(c3ccc4nnc(CCC(=O)Nc5ccccn5)n4n3)CC2)c1`?
NS1 inh: 1%; Pf growth 96h: inconclusive; FBPA Giardia inh: -15%; Pf growth 48h: -23%; Shiga inhibitor: -3; Cycloheximide cs: 1

Results for COc1ccc(/C=C/c2cc(-c3ccc(C)cc3)o[n+]2C)cc1 ?
NS1 inh: -123%; Pf growth 96h: 0.15µM*; FBPA Giardia inh: 4%; Pf growth 48h: inconclusive; Shiga inhibitor: -30; Cycloheximide cs: -2

Results for Oc1c(Br)cc2oc3c(c2c1CNCc1ccccc1)CCCC3 ?
NS1 inh: 0%; Pf growth 96h: 0.29µM*; FBPA Giardia inh: -22%; Shiga inhibitor: -11; Cycloheximide cs: -6

What do the screens show for `COc1ccc(Br)cc1/C=N/n1nnnc1N`?
NS1 inh: 13%; Pf growth 96h: -2%; FBPA Giardia inh: -8%; Pf growth 48h: 9%; Shiga inhibitor: -10; Cycloheximide cs: -9

How did O=C(O)c1cccc([N+](=O)[O-])c1C(=O)Nc1nc2ccccc2s1 do in these assays?
Pf growth 96h: 47%; FBPA Giardia inh: 0%; Pf growth 48h: 10%; Shiga inhibitor: 34; Cycloheximide cs: 6

How did COC(=O)C1=C(c2ccc(Cl)c(C(F)(F)F)c2)C[C@@H]2CC[C@H]1N2C(=O)NCc1ccc2c(c1)OCO2 do in these assays?
Pf growth 96h: 32%; Pf growth 48h: inconclusive

Results for Cc1ccc(C)c(N2N=C(C(=O)Nc3cccc(S(=O)(=O)N4CCCCC4)c3)CCC2=O)c1 ?
Pf growth 96h: 4.7µM*; Pf growth 48h: 4.7µM*

What do the screens show for `O=C(c1ccc(F)c([N+](=O)[O-])c1)N1CC2CC(C1)c1cccc(=O)n1C2` (configuration not stated)?
NS1 inh: 5%; Pf growth 96h: -6%; FBPA Giardia inh: 1%; Pf growth 48h: -14%; Shiga inhibitor: 105*; Cycloheximide cs: 44*

What do the screens show for `CC(NS(=O)(=O)/C=C/c1ccccc1)C(=O)NCCc1ccc(S(N)(=O)=O)cc1` (configuration not stated)?
NS1 inh: 0%; Pf growth 96h: inconclusive; FBPA Giardia inh: 4%; Pf growth 48h: inconclusive; Shiga inhibitor: 12; Cycloheximide cs: -3

Results for COc1cc(SC)ccc1C(=O)OCC(=O)NCC(C)C ?
Pf growth 96h: 38%; FBPA Giardia inh: 0%; Pf growth 48h: 20%; Shiga inhibitor: 32; Cycloheximide cs: 25*

What do the screens show for `Cc1ccn(CCNC(=O)C2CCC(=O)N(CCc3ccc(Cl)cc3)C2)n1` (configuration not stated)?
NS1 inh: 5%; Pf growth 96h: 3%; Pf growth 48h: 6%; Shiga inhibitor: -33; Cycloheximide cs: 1

How did Cc1nc2ccccc2c(=O)n1NC(=O)c1ccc(Cl)cc1 do in these assays?
NS1 inh: 1%; Pf growth 96h: inconclusive; FBPA Giardia inh: 7%; Pf growth 48h: -7%; Shiga inhibitor: 11; Cycloheximide cs: 1

What do the screens show for `Cc1ccc(-c2nnn(CC(=O)NC(=O)NC3CCCCC3)n2)cc1`?
Pf growth 96h: 57%; Pf growth 48h: 25%

What do the screens show for `COC(=O)/C(=N/Nc1cccc(C)c1)N1CCCc2ccccc21`?
NS1 inh: -24%; Pf growth 96h: 0%; FBPA Giardia inh: -27%; Pf growth 48h: -57%; Shiga inhibitor: 43; Cycloheximide cs: 19*

How did C=CCOC(=O)C(C#N)c1nc2ccccc2nc1N1CCC(C(=O)OCC)CC1 (configuration not stated) do in these assays?
NS1 inh: -15%; Pf growth 96h: 56%; FBPA Giardia inh: -1%; Pf growth 48h: 1.2µM*; Shiga inhibitor: 35; Cycloheximide cs: 5

How did O=C(O)c1ccc(NC(=S)NC(=O)c2ccc3ccccc3c2)cc1 do in these assays?
NS1 inh: -11%; Pf growth 96h: -15%; FBPA Giardia inh: -29%; Pf growth 48h: 39%; Shiga inhibitor: 20; Cycloheximide cs: -2

How did CCOc1ccc(-c2nnc(-c3ccco3)o2)cc1OCC do in these assays?
NS1 inh: -61%; Pf growth 96h: 123%; FBPA Giardia inh: -15%; Pf growth 48h: 53%; Shiga inhibitor: 88*; Cycloheximide cs: 46*

What do the screens show for `COC(F)(F)C(Cl)Cl`?
Pf growth 96h: 0%; Pf growth 48h: -10%

Results for COc1cccc(NC(=O)C2CCCN(S(=O)(=O)c3cccc4nsnc34)C2)c1 (configuration not stated) ?
NS1 inh: -1%; Pf growth 96h: inactive; FBPA Giardia inh: -5%; Shiga inhibitor: -6; Cycloheximide cs: -1

How did CN(C)Cc1ccccc1-c1nc(NC2CC2)c2ccccc2n1 do in these assays?
FBPA Giardia inh: 7%

How did CCNC(=S)NCc1ccc(OC)c(OC)c1 do in these assays?
NS1 inh: 7%; Pf growth 96h: 5.2µM*; FBPA Giardia inh: 2%; Pf growth 48h: 3%; Shiga inhibitor: 12; Cycloheximide cs: -2

Results for O=C(NNC(=O)c1cccnc1)Nc1cccc(Cl)c1Cl ?
NS1 inh: 11%; Pf growth 96h: 6%; FBPA Giardia inh: 1%; Pf growth 48h: 14%; Shiga inhibitor: 11; Cycloheximide cs: 9

What do the screens show for `CCc1cccc(NC(=O)CN(c2ccc(C)cc2)S(=O)(=O)c2c(C)noc2C)c1`?
NS1 inh: 6%; Pf growth 96h: inconclusive; FBPA Giardia inh: -15%; Pf growth 48h: inconclusive; Shiga inhibitor: -10; Cycloheximide cs: -5

Results for O=C(COC(=O)/C=C/c1ccc(C(F)(F)F)cc1)NC(=O)NCc1ccco1 ?
Pf growth 96h: -27%; Pf growth 48h: -14%
